The values that follow come from PubChem BioAssay AID1645860 (Buhrlage Lab, Dana-Farber Cancer Institute and Novartis …, 2021).

Hit rate of the full screen: of about 47,000 compounds, about 2,500 (5.3%) were called active. Rule as the data show it: active = inhibition above about 30%; inactive = the rest. This excerpt belongs to a sample that is enriched for actives.

The target in this assay is Ubiquitin carboxyl-terminal hydrolase 30 (Homo sapiens) (UniProt Q70CQ3). The assay is described as follows: blocks human USP30 ubiquitin-rhodamine cleavage (AID 1645860). The conditions noted are these: purified USP30, Ub-rhodamine cleavage fluorescence; at 25 µM; hits give high values.
Ubiquitin carboxyl-terminal hydrolase 30 (Homo sapiens), sequence (Q70CQ3 whole entry, looked up): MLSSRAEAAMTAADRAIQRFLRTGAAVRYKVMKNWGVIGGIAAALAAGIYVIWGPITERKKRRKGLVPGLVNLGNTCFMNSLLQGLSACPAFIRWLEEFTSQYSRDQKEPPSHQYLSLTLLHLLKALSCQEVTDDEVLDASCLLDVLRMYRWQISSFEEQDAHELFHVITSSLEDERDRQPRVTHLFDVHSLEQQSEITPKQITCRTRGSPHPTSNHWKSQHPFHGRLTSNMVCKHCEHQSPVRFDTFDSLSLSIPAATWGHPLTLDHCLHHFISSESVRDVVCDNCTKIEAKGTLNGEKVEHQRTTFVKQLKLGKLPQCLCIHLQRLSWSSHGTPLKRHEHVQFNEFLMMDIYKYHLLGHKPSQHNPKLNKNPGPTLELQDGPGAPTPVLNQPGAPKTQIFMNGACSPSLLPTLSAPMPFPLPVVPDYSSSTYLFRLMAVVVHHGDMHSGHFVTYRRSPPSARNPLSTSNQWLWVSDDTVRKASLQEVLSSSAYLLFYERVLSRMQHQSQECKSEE
The inhibition is the change of the read-out against control, counted positive when it falls. Turning to `Cc1ccc(C(=O)N2CCC3(CC2)CCN(c2cnn(C)c2)C3=O)cc1`, the inhibition was 17.1% (inactive).

With `Cc1ccc(F)cc1NC(=O)CN(C)Cc1ccc2c(c1)OCO2`, the inhibition is -0.987% (inactive). The same measure for `CC(C)Cc1cc(C(=O)N2CCN(C)CC(C(N)=O)C2)on1` (centres undefined): 16.9% (inactive); for `CC(C)Cc1nc2sc3c(N(CCO)Cc4ccccc4)ncnc3c2c2c1COC(C)(C)C2`: 34.9% (active); for `COc1ccccc1NC(=O)c1cccc(S(=O)(=O)N2CCc3ccccc32)c1`: -7.37% (inactive). Then `O=C(NCc1ccccn1)C1CCCN(c2ccc(-c3ccccc3)nn2)C1` (centres undefined), with 23.1% (inactive). Then `CCN1Cc2c(C(=O)NCCC(C)C)ncn2-c2ccccc2S1(=O)=O`, with -4.42% (inactive). Regarding `O=C(CN1CCCC1c1ccc2c(c1)OCCCO2)NCCc1ccccc1F` (centres undefined), the inhibition is -52% (inactive). The same measure for `CC(C(=O)N1c2ccccc2NC(=O)C1(C)C)N1CCCC1c1ccc2c(c1)OCCO2` (centres undefined): -221% (inactive); for `CC(C)=CCc1cc(O)ccc1O`: 0.263% (inactive). For `COCCCNC(=O)[C@H](Cc1ccccc1)NC(=O)N1CCn2c1nc1ccccc12`, the inhibition was 1.89% (inactive).

In the case of `CC(C)(C)c1ccc(Oc2ccc(NC(=O)c3ccc4c(c3)CCO4)cn2)cc1`, the inhibition is 34.9% (active). As to `O=C(CCc1nnc2n(CCc3ccccc3)c(=O)c3ccccc3n12)NCCN1CCCC1`, the inhibition was 13.2% (inactive).

Regarding `COCC(=O)N1CCCCCC1C1CCN(c2nn3cc(C)nc3s2)CC1` (centres undefined), the inhibition was 16.4% (inactive). The same measure for `CC(=O)Nc1ccc(S(=O)(=O)N2CCC(CC(=O)NC(C)c3ccccc3)CC2)cc1` (centres undefined): 31.5% (active); for `O=c1c2cnc(N3CCOCC3)nc2ccn1CCc1ccccc1`: 12.9% (inactive). As for `Cc1ccc(-c2nc(-c3cccc(-c4ccnn4C)c3)no2)cc1`, the inhibition is 4.68% (inactive). Consider `CC(CNC(=O)c1csc(C(=O)N2CCCC2)n1)c1ccccc1` (centres undefined), for which the inhibition is -12% (inactive). Then `Cc1cccc(NC(=O)Cn2c(=O)n(Cc3nc(C)no3)c(=O)c3ccccc32)c1`, with 14.7% (inactive). The same measure for `COc1ccc(NC(=O)C2=C(C)Nc3ncnn3C2c2cccc(OCc3ccc(F)cc3)c2)c(OC)c1` (centres undefined): 60.3% (active); for `O=C(NCCC(=O)N1CCC2(CC1)NCCc1[nH]cnc12)c1ccc(-c2ccccc2)cc1`: 0.531% (inactive). The same measure for `Clc1ccc(C[n+]2cc(-c3ccc(Cl)cc3)n3c2CCC3)cc1`: 34.1% (active). Regarding `Cc1ccc(Cn2c(C)c(CNCCC3=CCCCC3)c(C(=O)O)c2C)cc1`, the inhibition is -1.85% (inactive).

In the case of `O=C1Nc2cc(C(=O)N3CCC4(CC3)OCCO4)ccc2N2C(=O)CCC12` (centres undefined), the inhibition is 1.12% (inactive). In the case of `COc1ccccc1-n1ccnc(NC(=O)c2cccc(F)c2)c1=O`, the inhibition was 11% (inactive). `CC(CCc1ccccc1)NC(=O)/C=C/c1cccc([N+](=O)[O-])c1` (centres undefined): the inhibition was 34.1% (active). Then `COc1ccc(S(=O)(=O)N(C(=O)c2ccccc2)c2ccc3oc4c(c3c2)CCCC4)cc1`, with -10.1% (inactive). As for `CCc1nnc(-c2csc(S(=O)(=O)NC3CCCCCC3)c2)o1`, the inhibition was 16.4% (inactive).

As to `CCCCOc1ccc(C(=O)Nc2ccc3c(c2)CCC(=O)N3CCC)cc1`, the inhibition was 46.1% (active). With `CC1CCN(C(=O)CSc2ccc3nnc(-c4cccc(F)c4)n3n2)CC1`, the inhibition was -0.05% (inactive). In the case of `Cn1c(CCN2CCOCC2)nc2cc(NC(=O)c3ccco3)ccc21`, the inhibition was -0.464% (inactive). Then `Cc1nc2cc3c(cc2n1CC(=O)NCCc1ccccc1)OCCO3`, with -5.99% (inactive). Then `Cc1ccc(Nc2nc(O)c(CC(=O)Nc3ccc(C(C)C)cc3)s2)cc1C`, with 0.202% (inactive); and `N#Cc1ccc(OC(=O)c2cc(S(=O)(=O)N3CCOCC3)c(Cl)cc2Cl)cc1`, with 1.53% (inactive). The same measure for `COc1ccc(Cc2noc(C3(c4ccc(Cl)cc4)CCOCC3)n2)cc1`: -0.175% (inactive). As to `CN1C(=O)C(C)(C)COc2ccc(NS(=O)(=O)c3ccccc3Cl)cc21`, the inhibition was 0.732% (inactive). `O=C(c1cccnc1)N1CCN(c2cc(-c3ccccc3)[nH]n2)CC1`: the inhibition is 12.7% (inactive). The same measure for `COCCN1C(=O)CCc2cc(NS(=O)(=O)c3cc(C)cc(C)c3)ccc21`: -16.1% (inactive). `NC(=Nc1cccnc1)c1ccc2ccccc2n1`: the inhibition was 4.02% (inactive). As for `O=C(C1CCOCC1)N1CCc2nc3ccccc3n2C(Cc2ccccc2)C1` (centres undefined), the inhibition was 8.3% (inactive).

For the compound `CC(=O)c1cccc(Nc2c(C(=O)N3CCCC3)cnc3nc(C)ccc23)c1`, the inhibition is -35.8% (inactive). The same measure for `CCS(=O)(=O)N1CCc2c(nc(C3CCCN3)nc2NC)C1` (centres undefined): -56.6% (inactive); for `COC(=O)c1ccc(C2c3[nH]c4ccccc4c3C[C@H]3C(=O)N(CC4CCCO4)CC(=O)N23)cc1` (some centres undefined): -26.4% (inactive); for `COc1ccc(NC(=O)Cc2noc(-c3cccc(OC)c3)n2)cc1`: -26.6% (inactive). In the case of `O=C(Cn1cc(SCc2cccc(F)c2)c2ccccc21)N1CCCCCC1`, the inhibition is 35.3% (active). Then `CCn1c(SCC(=O)Nc2ccc3c(c2)OCCO3)nnc1C(C)C`, with 9.74% (inactive); and `Cc1ccc(N(C)C(=O)CCn2cnc3ccccc3c2=O)cc1`, with -5.01% (inactive); and `O=C(COC(=O)c1ccc(F)c(S(=O)(=O)N2CCOCC2)c1)NCc1ccc2c(c1)OCO2`, with -3.24% (inactive). Then `CC12C(=O)N(CCCN3CCOCC3)CC(=O)N1CCc1c2[nH]c2ccccc12` (centres undefined), with 7.84% (inactive); and `COc1ccc(N2C(=O)N(Cc3ccccc3)S(=O)(=O)c3cccnc32)cc1`, with 13.9% (inactive). Consider `Cc1cncc(C2CCCN(C(=O)CCc3cc(Cl)no3)C2)n1` (centres undefined), for which the inhibition is -18.4% (inactive). `Cn1nnc2c1CCN(C(=O)C1CCC1)C2COCc1ccccc1` (centres undefined): the inhibition was -10.7% (inactive). Regarding `COc1cc(OC)cc(-c2nnc(NC(=O)c3ccc([N+](=O)[O-])o3)o2)c1`, the inhibition was 40.1% (active). With `O=C(CSc1ccc2nnc(-c3ccccc3)n2n1)N1CCCc2ccccc21`, the inhibition is 51.5% (active). Then `CCc1ccccc1N1C(=O)CN(S(C)(=O)=O)CC1(C)C(=O)NC1CCCCC1` (centres undefined), with 19.9% (inactive); and `Cc1ccc(CNC(=O)CCC(=O)N2Cc3cccn3-c3ccccc32)cc1`, with -82.9% (inactive); and `CCc1cnc(N2CC[C@@H]3CN(CCC(C)C)S(=O)(=O)[C@@H]3CC2)nc1`, with 27.9% (inactive). The same measure for `COc1ccc2ncc(S(=O)(=O)c3ccccc3)c(Nc3ccc(F)cc3)c2c1`: 38.4% (active). The same measure for `COc1ccccc1NC(=O)N1CCN(Cc2nc3ccccc3o2)CC1`: 7.46% (inactive).

Consider `Cc1c(C(=O)O)[nH]c2ccccc12`, for which the inhibition is -68.1% (inactive). Consider `Cc1c(-c2nn3c(-c4ccco4)nnc3s2)cccc1[N+](=O)[O-]`, for which the inhibition was -45.6% (inactive). `CCc1noc(-c2c(C)cc(C)n2CC(=O)NCc2cccc(F)c2)n1`: the inhibition is 19.8% (inactive).

Regarding `CC(NC(=O)c1ccc(S(=O)(=O)Nc2ccccc2)cc1)c1ccc(S(N)(=O)=O)cc1` (centres undefined), the inhibition is 11.3% (inactive). The same measure for `COc1ccc(CCNC(=O)c2ccc3ccccc3c2)cc1OC`: -12.8% (inactive); for `CCN1CCN(C(=O)c2cnn(-c3cc(-c4nc(C5CC5)no4)ccn3)c2C)CC1`: 1.81% (inactive); for `Cc1cc(-c2nnc(SCC(=O)Nc3ccc(Br)c(C)c3)n2N)n[nH]1`: 71.5% (active). Then `C[C@]12C(=O)N(c3cccc(C(=O)NCCN4CCOCC4)c3)C(=O)N1CCc1c2[nH]c2ccccc12`, with 12.9% (inactive); and `CCOc1ncccc1C(=O)NNC(=O)c1cn(-c2ccccc2)nc1-c1ccccc1`, with -0.192% (inactive); and `Cc1nn(-c2ccccc2)c2c1c(C)c(CCC(=O)N1CCN(c3ccc(F)cc3)CC1)c(=O)n2C`, with -7.59% (inactive). The same measure for `COc1cccc(OCC(=O)N2CC(=O)Nc3ccccc32)c1`: -14.6% (inactive); for `C[C@@H]1O[C@@H](OC2[C@H](Oc3cc(O)c4c(c3)OC(c3ccc(O)cc3)CC4=O)O[C@H](CO)[C@@H](O)[C@@H]2O)[C@H](O)[C@H](O)[C@H]1O` (some centres undefined): 33% (active). For `C=C1CC[C@@H]2[C@@]3(C)CCC(=O)C(C)(C)[C@@H]3CC[C@@]2(C)[C@]12Cc1c(c(C)c(C)oc1=O)O2`, the inhibition was 30.3% (active). Regarding `O=C(CSc1nnc(-c2ccc3c(c2)OCO3)n1-c1ccccc1)OCC(=O)c1ccccc1`, the inhibition was 69.9% (active). For the compound `COc1ccc(CN=C2NS(=O)(=O)C(c3ccc(F)cc3)=C2C)cc1OC`, the inhibition was 37% (active). The same measure for `Cc1ccc(Cc2nc(CC(=O)Nc3ccc(F)cc3F)n[nH]2)cc1`: -1.22% (inactive). Then `Cc1ccc2c(c1)C(c1ccc(F)cc1)N(C(=O)CC1CCCCC1)CC(=O)N2` (centres undefined), with 26.9% (inactive); and `O=C([C@H]1CCCO1)N1C[C@H](OCc2cccnc2)[C@H]2COC[C@H]21`, with 2.01% (inactive).

As for `CC(C)N1CCN(C(=O)c2n[nH]c3c2CCCC3)CC1`, the inhibition is -5.42% (inactive). The same measure for `CC(=O)Nc1ccc(S(=O)(=O)N2CCC(CN3CCCC(C)C3)CC2)cc1` (centres undefined): -7.71% (inactive). The same measure for `Cc1cncc(C(=O)N[C@@H]2CC[C@H]3Oc4ccccc4N[C@H]3[C@@H]2O)c1`: 6.67% (inactive).

For the compound `CCOc1ccc(CC(=O)N2CCN(c3ccc(OC)nn3)CC2)cc1`, the inhibition was -11.9% (inactive). Then `Cc1cccc(NS(=O)(=O)c2ccc3nnc(C)n3c2)c1`, with -4.01% (inactive). Take `Cc1c(Cl)cccc1NC(=O)C[n+]1cc(-c2ccc(Cl)cc2)n2c1CCC2`: the inhibition was 27.5% (inactive). Then `CC1=C(c2ccc(C)cc2)S(=O)(=O)NC1=NCc1cccc(Br)c1`, with 3.77% (inactive).
